According to PubChem BioAssay AID720504 (National Center for Advancing Translational Sciences (NCATS), 2013):
Out of some 360,000 compounds screened, about 10,000 (2.8%) were called active. Inconclusive results (about 4%) are left out. The sample as a whole holds a higher share of actives than the screen did. Values without a mark were called inactive. Calls follow the shape of the dose curve; as a rule, active = well fitted inhibition curve with a large enough effect; inconclusive = small, poorly fitted or top-dose-only effect; inactive = flat fitted curve, though single readings scatter.

Molecular target: Serine/threonine-protein kinase PLK1 (Homo sapiens) (UniProt P53350)
Assay: qHTS for Inhibitors of PLK1-PDB (polo-like kinase 1 - polo-box domain): Primary Screen; also: nearly all actives have a fitted effect of over 65% in size; as to max response, negative = inhibition: series mostly up to about 57 µM
Details: Plk1 PBD binding of FITC phosphopeptide, fluorescence polarization
% is scaled to controls: 0 for no effect and ±100 for the full control effect; potency is read from the fitted curve at half-maximal effect.

Chain of Serine/threonine-protein kinase PLK1 (Homo sapiens) (P53350 whole entry, looked up, the tested form may be a part): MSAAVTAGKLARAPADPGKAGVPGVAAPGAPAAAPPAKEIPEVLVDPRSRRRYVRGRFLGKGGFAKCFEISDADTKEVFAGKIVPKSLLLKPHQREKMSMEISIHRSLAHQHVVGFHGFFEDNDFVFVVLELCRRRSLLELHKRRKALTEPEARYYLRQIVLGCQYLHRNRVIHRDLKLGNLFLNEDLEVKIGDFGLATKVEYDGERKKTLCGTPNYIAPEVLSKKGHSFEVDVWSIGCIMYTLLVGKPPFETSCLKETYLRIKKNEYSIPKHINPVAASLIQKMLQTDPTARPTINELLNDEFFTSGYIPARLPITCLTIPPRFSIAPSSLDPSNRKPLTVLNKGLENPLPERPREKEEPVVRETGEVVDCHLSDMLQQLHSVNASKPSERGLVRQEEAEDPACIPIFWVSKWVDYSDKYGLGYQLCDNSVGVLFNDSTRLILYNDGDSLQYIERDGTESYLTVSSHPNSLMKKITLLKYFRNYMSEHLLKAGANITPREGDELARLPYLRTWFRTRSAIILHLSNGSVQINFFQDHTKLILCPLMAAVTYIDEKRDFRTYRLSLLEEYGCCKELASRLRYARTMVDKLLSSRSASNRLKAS

Row | SMILES | max response, negative = inhibition | Potency
1 | Cc1nc(C(F)(F)F)ccc1C(=O)N1CCC1(C)C(=O)NS(=O)(=O)c1ccc(F)cc1F (centres undefined) | 1.72% | 
2 | COc1cc(=O)[nH]c(=O)n1C(=O)Cc1ccccc1 |  | 2.99 µM (active)
3 | CCc1nc2c(OCCOc3ccccc3)cccn2c1N(C)C(=O)c1cccs1 | -1.33% | 
4 | COc1ccc(NC(=O)ON=C2c3ccccc3-c3ccccc32)cc1 | -8.43% | 
5 | CCN(CC)C(=O)C1=C(C)N(Cc2ccccc2)C(=O)C(CC(=O)NC(c2ccccc2)c2ccccc2)C1 (centres undefined) | -7.71% | 
6 | Cc1ccsc1/C=N/n1c(=S)[nH]nc(C)c1=O | -9.18% | 
7 | CCOC(=O)[C@]12CCC=C1N(Cc1cccc3ccccc13)C(=O)[C@H](CC(=O)NCc1cccc(C(F)(F)F)c1)C2 | -6.42% | 
8 | CCOC(=O)c1cc2n(c1N)-c1ccccc1C2=O |  | 2.67 µM (active)
9 | CN(C)S(=O)(=O)c1ccc2oc(SCC(=O)Nc3ccccc3F)nc2c1 | -21.2% | 
10 | CC1(C(=O)NS(=O)(=O)c2cccc(F)c2)CCN1C(=O)Cc1cc(F)ccc1F (centres undefined) | 1.7% | 
11 | CCn1cc(C(=O)N2CCN(C3CCCCC3)CC2)c2cc(OC)c(OC)cc2c1=O |  | 10.6 µM (active)
12 | Cc1[nH]c2ccccc2c1C(=O)CN1CC(C)CC(C)C1 (centres undefined) | -9.93% | 
13 | O=C(N/N=C\c1cccc(Br)c1)c1ccccc1-n1cccc1 | -3.78% | 
14 | COc1ccc(S(=O)(=O)NC(=O)C2(C)CCN2C(=O)c2ccccc2CCc2ccccc2)cc1 (centres undefined) | -9.6% | 
15 | CCN1C(=O)[C@H]2[C@@H](c3ccc(C(F)(F)F)cc3)N[C@]3(CCCN(Cc4ccc(Br)cc4)C3=O)[C@H]2C1=O | -8.24% | 
16 | C#CCN1C(=O)C(O)(CC(=O)c2cc(OC)ccc2OC)c2ccccc21 (centres undefined) | -9.34% | 
17 | COc1ccc(Nc2cc(=O)oc3ccccc23)cc1 | -6.94% | 
18 | Cc1ccc(S(=O)(=O)N2CC3C(=O)C[C@@H](c4ccccc4Cl)N(S(=O)(=O)c4ccc(C)cc4)C3CC2c2ccccc2)cc1 (some centres undefined) | 1.78% | 
19 | CCCCC(=O)NNC(=S)NC(=O)C(c1ccccc1)c1ccccc1 |  | 26.7 µM (active)
20 | COc1ccc(Nc2nc(-c3cccnc3)nc3ccccc23)cn1 |  | 21.2 µM (active)
21 | Cc1ccc(S(=O)(=O)N2C[C@]3(O)C[C@@H]4C(=O)N(c5ccccc5)C(=O)[C@@H]4C[C@]3(OC(=O)NC3CC3)C2)cc1 | -20.4% | 
22 | CN(Cc1ccc(F)cc1)C(=O)COc1ccc2ccccc2c1 | -5.68% | 
23 | C=CCn1c(SCc2cccc(F)c2)nc2cc(C(=O)N3CCC(C(N)=O)CC3)ccc2c1=O | -5.4% | 

Row | SMILES | max response, negative = inhibition | Potency
24 | OC[C@@H]1CN(Cc2ccncc2)C[C@H](n2cnc3c(N4CCN(c5ccccc5)CC4)ncnc32)O1 | -12.1% | 
25 | Cc1onc(C(=O)NN)c1C(=O)N1CCN(C(c2ccccc2)c2ccccc2)CC1 | 1.96% | 
26 | COc1ccccc1CNC(=O)c1cc(-c2cc(Cl)ccc2C)n[nH]1 | 0.345% | 
27 | CCOC1=C2[C@@H](CN(S(=O)(=O)c3ccc(C)cc3)[C@H]2c2ccccc2F)[C@H]2C(=O)N(Cc3ccccc3)C(=O)[C@H]2C1 | -14.5% | 
28 | COc1cccc(/C=C2\SC(=S)N(CCCC(=O)N3CCOCC3)C2=O)c1 | -2.08% | 
29 | Cn1sc(=O)c2cc(S(=O)(=O)NC3CC3)ccc21 |  | 2.12 µM (active)
30 | CCc1nc2c(OCCC3CCCCC3)cccn2c1N(C)C(=O)c1ccco1 | -5.85% | 
31 | CCCCCc1c(-c2ccc(OC)c(OC)c2)ncn1CCc1ccccc1OC | -4.35% | 
32 | Cc1ccc(C=O)c([B-](F)(F)F)c1 | -2.89% | 
33 | CCCCc1nnc(NC(=O)CSc2nc(C)cc(=O)[nH]2)s1 | -4.5% | 
34 | CSc1ccc(CN2CCC2(C)C(=O)Nc2ccc(C)c(O)c2)cc1 (centres undefined) | 4.93% | 
35 | CCOc1cc(/C=N/NC(=O)c2c(C)nc3ccc(Cl)cn23)ccc1O | -0.787% | 
36 | CCOC(=O)c1cnn2c(SC)ncnc12 | -4.05% | 
37 | COc1cccc(C(NC(C)=O)c2nc(-c3cnc4ccccc4c3)cs2)c1 (centres undefined) | -4.39% | 
38 | Cc1cccc(NC(=O)c2nc(S(=O)(=O)Cc3ccccc3)ncc2Cl)c1 |  | 8.44 µM (active)
39 | CC1Cc2[nH][nH]c(=O)c2C(C2CC2)O1 (centres undefined) | -23.1% | 
40 | CN1OC[C@@H]2CN(C(=O)c3ccc(-c4ccccc4)cc3)[C@H](c3ccc(-c4cccc(F)c4)cc3)C[C@@H]21 | -8.48% | 
41 | O=C(C[C@H]1C[C@H]2c3cc(NS(=O)(=O)c4ccc(F)cc4)ccc3O[C@H]2[C@H](CO)O1)NCc1cc(F)ccc1F | -5.98% | 
42 | O=C1CCCCC1Sc1ccc(Cl)cc1[N+](=O)[O-] (centres undefined) |  | 4.74 µM (active)
43 | CCc1cc(C(=O)N(CC)CC(=O)Nc2c(F)cccc2F)sc1C | -2.84% | 
44 | O=c1cnnc(Nc2ccccc2)[nH]1 | -9.72% | 
45 | CCc1nnc(NS(=O)(=O)c2ccc(NC(=S)NC(=O)c3cccs3)cc2)s1 |  | 18.9 µM (active)
46 | Cc1cccc(N(CC(=O)N2CCCC2)S(C)(=O)=O)c1C | -8.37% | 

Row | SMILES | max response, negative = inhibition | Potency
47 | CN(C)c1ccc(-c2nnc(-c3cccnc3)o2)cc1 | 3.15% | 
48 | COc1cccc(OCC(=O)NCCS(=O)(=O)N2CCN(c3ccccc3)CC2)c1 | -0.74% | 
49 | CCOC(=O)C1=CCC(c2ccc(F)cc2)N(S(=O)(=O)c2ccc(C)cc2)C1 (centres undefined) | -10.4% | 
50 | CCN(CC)S(=O)(=O)c1ccc(NC(=O)c2cnc(C)cn2)cc1 | 1.21% | 
51 | O=C(CCNS(=O)(=O)c1ccccc1C(F)(F)F)NCc1ccc2c(c1)OCO2 | -4% | 
52 | Cc1ccc(CNC(=O)c2cccnc2Cl)cc1 | -17.3% | 
53 | O=C(COc1ccccc1)Nc1ccc(C(=O)N2CCCC2)cc1 | -9.45% | 
54 | COCc1c(N)c(C)nc(Cl)c1C#N |  | 18.9 µM (active)
55 | O=C(Nc1cccc(Cc2ccccc2)c1)Nc1ccc2nc([C@@H]3O[C@H](CO)[C@@H](O)[C@H](O)[C@H]3O)[nH]c2c1 | -5.78% | 
56 | O=C(NC1CCCC1)C1c2ccccc2OCC(=O)N1Cc1ccccc1 (centres undefined) | -5.56% | 
57 | COC(=O)c1cc(N2CCNCC2)nc2ccccc12 |  | 23.8 µM (active)
58 | COc1cc(C=NC2CCCCC2)ccc1O | 4.49% | 
59 | CC(=NNC(N)=O)C1CC2CCC1CC2 (centres undefined) | -7.72% | 
60 | Cn1cc(C2OC(=O)c3ccccc32)c2ccccc21 (centres undefined) | -13.8% | 
61 | N#CCCC(C#N)(c1cccnc1)N1CCOCC1 (centres undefined) | -8.09% | 
62 | CCOC(=O)[C@]12CCC=C1N(Cc1ccccc1)C(=O)[C@H](CC(=O)N1CCCC1)C2 | -1.56% | 
63 | Cc1ccc(-c2nn(-c3ccccc3)cc2/C=C/C(=O)Nc2cccc(S(N)(=O)=O)c2)cc1 | -5.39% | 
64 | CCC(C)C(CO)NC(=O)/C=C/[C@H]1O[C@@H](n2cnc3c(NC(=O)c4ccccc4)ncnc32)[C@H](O)[C@@H]1O (some centres undefined) | -12% | 
65 | Cc1c(NC(=O)c2coc(=O)c(Br)c2)c(=O)n(-c2ccccc2)n1C | -12.4% | 
66 | Cc1oc2c(F)c(F)c(F)c(F)c2c1S(=O)(=O)Nc1cccc(C(F)(F)F)c1 |  | 37.7 µM (active)
67 | O=C(Nc1ccc2c(c1)[C@@H]1C[C@@H](CC(=O)N3CCCCC3)O[C@@H](CO)[C@@H]1O2)NC1CCCCC1 | 2.32% | 
68 | c1ccc(-c2cc(N3CCCCC3)c3ccccc3n2)cc1 | -13.3% | 
69 | CC(C)c1cccc(-c2csc(C(O)c3ccccc3)n2)c1 (centres undefined) | -9.83% | 

Row | SMILES | max response, negative = inhibition | Potency
70 | O=C(NCc1ccccc1)C1c2ccccc2OCC(=O)N1CCCN1CCOCC1 (centres undefined) | -0.492% | 
71 | COCCNC(=O)CSc1nc(N)c(NC(=O)c2ccco2)c(=O)[nH]1 | -1.47% | 
72 | CCOC(=O)C1CCN(C(=O)c2ccc3c(=O)n4nc(Nc5ccccc5CC)sc4nc3c2)CC1 | -1.87% | 
73 | CC(C)C[C@@H]1Cc2[nH][nH]c(=O)c2[C@H](CCc2ccccc2)O1 | -16.3% | 
74 | CCCc1nc2sc3c(c2c(=O)n1NC(=O)CCCl)CCCC3 | -16.7% | 
75 | c1ccc(CSc2nnc(-c3ccco3)c(-c3ccco3)n2)cc1 |  | 11.2 µM (active)
76 | Oc1ccccc1N1CCN(c2ncnc3sc(-c4ccccc4)cc23)CC1 |  | 15 µM (active)
77 | CN1OC[C@@H]2CN[C@H](c3ccc(-c4ccccc4)cc3)C[C@@H]21 | 5.71% | 
78 | CCC(C)(C)NC(=O)C(c1ccc(OC)cc1)N(C(=O)CCC(=O)Nc1cc(C)on1)c1ccc(OC)cc1OC (centres undefined) | -9.49% | 
79 | COc1cc(/C=C2/C(=O)ON=C2C)ccc1OCc1cccc(F)c1 |  | 1.06 µM (active)
80 | COc1ccc(-c2cnc3c(c2)C(=O)N([C@H](C)CO)C[C@@H](C)[C@H](CN(C)Cc2ccccc2)O3)cc1 | -12.1% | 
81 | CCCCCNC(=O)C(c1ccc(OC)cc1)n1c(=O)c(-c2ccccc2)nc2ccccc21 (centres undefined) | -10.5% | 
82 | Cc1ccc(F)c(NC(=O)CCc2ccccc2)c1 | -9.88% | 
83 | O=C(NC(=S)Nc1ccc(S(=O)(=O)N2CCOCC2)cc1)c1ccccc1[N+](=O)[O-] |  | 33.6 µM (active)
84 | O=C(c1cccs1)N1CCN(Cc2ccc3c(c2)OCO3)CC1 | -0.579% | 
85 | Cc1ccc(SCc2cc(=O)[nH]c(N3CCCCC3)n2)cc1 | -8.91% | 
86 | COc1ccc(C2/C(=C(/O)c3ccccc3)C(=O)C(=O)N2C)c(OC)c1 (centres undefined) | 0.389% | 
87 | CCCCNC(=O)C1CCC(=O)N1CCc1ccccc1 (centres undefined) | -10.6% | 
88 | O=C(Nc1ccc(OCCO)cc1)c1csc([C@H]2C[C@H](O)[C@@H](CO)O2)n1 | -5.62% | 
89 | O=C(NNC(=S)Nc1ccccc1)c1cccc(S(=O)(=O)N2CCOCC2)c1 | 2.12% | 
